The values below come from PubChem BioAssay (NCI).

The structures appear in SMILES notation. The panel holds about 83,000 compounds, 20% with a hit somewhere; the sample as a whole holds those more often.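 48-hour exposure, single concentration, 96-well plates; percent growth endpoint where 0 means no net growth. Active: below 10.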 Values without a mark were called inactive. Active and inactive are the calls of the source.

Common to all, as to test: NCI-60 one-dose screen, 48 h (100 = growth as untreated, 0 = no growth, -100 = all killed)
One assay relates to NCI-H23 lung. As to conditions: 10 µM unless noted.
The test system of a further assay is NCI-H226 lung. As to conditions: 10 µM unless noted.
For a further assay, the system named is NCI-H322M lung. As to conditions: 10 µM unless noted.
In another assay the test system is NCI-H460 lung. As to conditions: 10 µM unless noted.
A further assay concerns HOP-92 NSCLC. As to conditions: 10 µM.
The test system of another assay is NCI-H522 lung. As to conditions: 10 µM.
A further assay has as its system A549/ATCC NSCLC. As to conditions: 10 µM unless noted.
For the next assay, the system named is 786-0 renal. The conditions noted are these: 10 µM unless noted.
A further assay concerns DU-145 prostate. As to conditions: 10 µM unless noted.
The next assay deals with K-562 leukemia. The conditions noted are these: 10 µM unless noted.
Another assay has as its system MALME-3M melanoma. The conditions noted are these: 10 µM unless noted.
The subject of a further assay is MDA-MB-231 breast. As to conditions: 10 µM unless noted.
The next assay deals with RXF 393 renal. As to conditions: 10 µM unless noted.
The test system of the next assay is SF-268 CNS. As to conditions: 10 µM unless noted.
The next assay relates to SF-295 CNS. As to conditions: 10 µM unless noted.
For the next assay, the system named is SF-539 CNS. As to conditions: 10 µM unless noted.
The test system of another assay is UACC-257 melanoma. As to conditions: 10 µM unless noted.
The next assay deals with M14 melanoma. The conditions noted are these: 10 µM unless noted.
For another assay, the system named is COLO 205 colon. The conditions noted are these: 10 µM unless noted.

Take `CCC(C)C1NC(=O)C(CCCCN)NC(=O)C(CCCCN)NC(=O)C(CC(C)C)NC(=O)C(CCCCN)NC(=O)C(C(C)CC)NC(=O)C(C(C)C)NC(=O)C(C(C)CC)NC(=O)C(CCCCN)NC(=O)C(CCCCN)NC(=O)C(C)NC(=O)C(CCCCN)NC(=O)C(CC(C)C)NC1=O` (stereo not given): the growth in the assay on NCI-H23 lung was 16.6%; in the assay on NCI-H226 lung, 46.8%; in the assay on NCI-H322M lung, 82%; with NCI-H460 lung, 14.8%; in the assay on HOP-92 NSCLC, -9.52% (active); in the assay with NCI-H522 lung it was 9.29% (active). Moreover, the growth in the assay on A549/ATCC NSCLC is 20.2%; in the assay with 786-0 renal, 20.8%; in the assay on DU-145 prostate it was 25.5%; in the assay on K-562 leukemia it was 9.18% (active); in the assay with MALME-3M melanoma, 9.48% (active); with MDA-MB-231 breast it was -0.123% (active). In addition, the growth in the assay with RXF 393 renal was 45.2%; in the assay on SF-268 CNS, 19.5%; with SF-295 CNS, 27.4%; in the assay with SF-539 CNS it was 67.5%; in the assay on UACC-257 melanoma, 7.94% (active); with M14 melanoma, 22.2%.

Regarding `COc1cc(/C=C/C(=O)c2ccc(F)cc2)ccc1OCCCCOc1cc2c(cc1OC)C(=O)N1CCCC1C=N2` (stereo not given), the growth in the assay on NCI-H23 lung is -33.9% (active); in the assay on NCI-H226 lung, -8.87% (active); in the assay on NCI-H322M lung it was 88.1%; in the assay with NCI-H460 lung it was -49.5% (active); in the assay on HOP-92 NSCLC, -43.9% (active); with NCI-H522 lung, -61.1% (active). For the same molecule, the growth is 45.9% in the assay with A549/ATCC NSCLC; -45.2% (active) in the assay with COLO 205 colon; -72.1% (active) in the assay on DU-145 prostate; -23.9% (active) in the assay with K-562 leukemia; -6.3% (active) with MALME-3M melanoma; -15% (active) with MDA-MB-231 breast. For the same molecule, the growth is -71.6% (active) with RXF 393 renal; -12.4% (active) in the assay with SF-268 CNS; -29.1% (active) in the assay on SF-295 CNS; -61.9% (active) in the assay on SF-539 CNS; 2.17% (active) with UACC-257 melanoma.

For `O=C(CN1C(=O)NC(c2ccccc2)(c2ccccc2)C1=O)c1ccc(N2CCCC2)cc1`, the growth is 72.2% in the assay with NCI-H23 lung; 90.7% in the assay on NCI-H226 lung; 97.4% in the assay on NCI-H322M lung; 103% with NCI-H460 lung; 73.8% with HOP-92 NSCLC; 64.5% in the assay on NCI-H522 lung. The growth with A549/ATCC NSCLC is 77.2%; in the assay on 786-0 renal, 99.6%; with DU-145 prostate, 107%; with K-562 leukemia, 29.5%; in the assay with MALME-3M melanoma it was 72.1%; in the assay on MDA-MB-231 breast it was 113%. In addition, the growth in the assay with RXF 393 renal was 81%; with SF-268 CNS it was 97.8%; in the assay with SF-295 CNS it was 72.1%; in the assay with SF-539 CNS it was 100%; in the assay on UACC-257 melanoma, 85.8%; with M14 melanoma, 52.9%.

In the case of `COc1ccc(C(O)(c2ccccc2)C(C(=O)O)c2ccccc2)cc1` (stereo not given), the growth with NCI-H23 lung is 102%; in the assay on NCI-H226 lung, 106%; with NCI-H322M lung it was 105%; in the assay with NCI-H460 lung it was 116%; in the assay with HOP-92 NSCLC it was 63%; with NCI-H522 lung, 98.5%. For the same molecule, the growth with 786-0 renal was 103%; in the assay with COLO 205 colon, 111%; with DU-145 prostate, 118%; in the assay with K-562 leukemia it was 101%; in the assay on MALME-3M melanoma, 107%; with MDA-MB-231 breast it was 103%. The growth was 121% in the assay with RXF 393 renal; 107% in the assay on SF-268 CNS; 118% with SF-295 CNS; 92.7% with SF-539 CNS; 127% in the assay with UACC-257 melanoma; 103% with M14 melanoma.

As for `O=C(Nc1ccccc1)Nc1ccc(Nc2ncnc3sc4c(c23)CCCC4)cc1`, the growth in the assay on NCI-H23 lung is 100%; in the assay on NCI-H226 lung it was 89.9%; in the assay with NCI-H322M lung, 106%; in the assay on NCI-H460 lung it was 104%; in the assay with HOP-92 NSCLC it was 101%; in the assay on NCI-H522 lung, 93%. Moreover, the growth was 73.9% in the assay on A549/ATCC NSCLC; 110% in the assay with 786-0 renal; 109% in the assay with DU-145 prostate; 99.8% in the assay on K-562 leukemia; 102% in the assay with MALME-3M melanoma; 91.7% in the assay on MDA-MB-231 breast. Also, the growth with RXF 393 renal is 102%; in the assay with SF-268 CNS, 100%; in the assay on SF-295 CNS, 102%; with SF-539 CNS, 104%; in the assay with UACC-257 melanoma, 93.5%; in the assay with M14 melanoma, 103%.

`O=C(N/N=C\c1ccc(-c2ccc(Br)cc2)o1)c1cc2oc(-c3cccc(C(F)(F)F)c3)cc2[nH]1`: the growth with NCI-H23 lung is 96.8%; with NCI-H226 lung it was 106%; in the assay on NCI-H322M lung, 70.6%; in the assay with NCI-H460 lung it was 91.5%; with HOP-92 NSCLC, 111%; in the assay on NCI-H522 lung, 122%. The growth in the assay with A549/ATCC NSCLC is 38.3%; with COLO 205 colon, 107%; in the assay on DU-145 prostate, 126%; in the assay with K-562 leukemia it was 90.2%; in the assay with MALME-3M melanoma, 97.1%; in the assay on MDA-MB-231 breast it was 111%. The growth in the assay on SF-268 CNS is 87.7%; in the assay on SF-539 CNS, 97.9%; in the assay on UACC-257 melanoma, -48.2% (active); in the assay with M14 melanoma, 117%.

On to `COC(=O)c1ccc2[nH]c(O)c(C(=Nc3ccc(N(C)C(=O)CN4CCN(C)CC4)cc3)c3ccc([N+](=O)[O-])cc3)c2c1`, for which the growth was 57.3% with NCI-H23 lung; 55.8% with NCI-H226 lung; 41.9% with NCI-H322M lung; 48.5% in the assay with NCI-H460 lung; 63.6% with HOP-92 NSCLC; 72.8% in the assay with A549/ATCC NSCLC. Further, the growth was 33.1% in the assay on 786-0 renal; 43.8% in the assay on COLO 205 colon; 47.3% in the assay on DU-145 prostate; 1.99% (active) in the assay with K-562 leukemia; -1.29% (active) in the assay with MALME-3M melanoma; 70.2% with MDA-MB-231 breast. In addition, the growth in the assay on RXF 393 renal is 33.9%; with SF-268 CNS it was 45.3%; with SF-295 CNS it was 55.2%; with SF-539 CNS it was 38.9%; with UACC-257 melanoma, 85.4%; in the assay with M14 melanoma, 32.1%.

For the molecule `Cc1[nH]n(C(=S)Nc2nc3cc(Cl)c(F)cc3s2)c(=O)c1N=Nc1ccc(F)c(Cl)c1`, the growth with NCI-H23 lung is 97.4%; in the assay with NCI-H226 lung, 95.7%; in the assay with NCI-H322M lung it was 119%; in the assay with NCI-H460 lung it was 106%; in the assay with HOP-92 NSCLC, 71.2%; with NCI-H522 lung, 123%. In addition, the growth with A549/ATCC NSCLC is 40.1%; with COLO 205 colon, 109%; in the assay on DU-145 prostate, 154%; in the assay with K-562 leukemia, 89.5%; in the assay with MALME-3M melanoma, 139%; in the assay with MDA-MB-231 breast, 93.5%. The growth is 90% in the assay with SF-268 CNS, 108% in the assay on SF-539 CNS, -34.2% (active) in the assay with UACC-257 melanoma and 114% in the assay on M14 melanoma.

In the case of `CCOc1ccccc1/C=N\N=C(N/N=C/c1ccccc1OCC)N/N=C/c1ccccc1OCC`, the growth with NCI-H23 lung was 18.8%; in the assay with NCI-H226 lung, 20.3%; in the assay with NCI-H322M lung, 11.3%; in the assay with NCI-H460 lung it was 1.36% (active); in the assay on HOP-92 NSCLC, -21.1% (active); in the assay with NCI-H522 lung it was 1.5% (active). Moreover, the growth was 9.6% (active) with A549/ATCC NSCLC; 22.9% in the assay on 786-0 renal; 16.1% in the assay on DU-145 prostate; 21.4% with K-562 leukemia; 24.1% with MALME-3M melanoma; 9.5% (active) with MDA-MB-231 breast. Besides, the growth in the assay with RXF 393 renal is 19.2%; in the assay with SF-295 CNS, 9.61% (active); in the assay on UACC-257 melanoma it was 7.38% (active); in the assay with M14 melanoma, 32.3%.
